# Compound activity deposited in PubChem by National Center for Advancing Translational Sciences (NCATS).
# Sampled rows, rich in hits. Any-hit rate of the full collection: about 19%.
# IL1B secr inh: qHTS for Inhibitors of Inflammasome Signaling: IL-1-beta AlphaLISA Primary Screen | 4.7% of 360,000 active | AID 743279, 2014 | THP-1 LPS/ATP IL-1B secretion, AlphaLISA, 16 h; stronger effect = lower value | activity change, % at 57.5 µM; in the data active = activity change below about -50%; inconclusive = mostly about -30% to -49%
#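 Secreted IL-1B measured by AlphaLISA bead assay after 16 h compound exposure of THP-1 cells; compounds (final up to 57.5 uM) added 1 h before LPS (250 ng/mL) and ATP (1.25 mM) stimulation; lower signal means less secretion.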
# DT40 TDP1 no CPT: qHTS for Inhibitors of human tyrosyl-DNA phosphodiesterase 1 (TDP1): qHTS in cells in absence of CPT; Potency, µM (series often up to 46.2 µM), without a hit: top-dose activity change, negative = growth inhibition, usual class: inhibitors; DT40 Tdp1-/- hTDP1 cells, no CPT, ATP luminescence, 48 h; 15% of 420,000 active; also: potency is read from the fitted curve at half-maximal effect; nearly all actives have a fitted effect of over 55% in size
#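 Cells were dispensed at 400 per well, compounds added by pin tool, plates incubated ≥48 hr at 37 °C, then CellTiter-Glo added for 30 min at room temperature before luminescence reading. Line: DT40 Tdp1-/- complemented with hTDP1; camptothecin omitted.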
# HT1080 IDH1KD tx: qHTS for induction of synthetic lethality in tumor cells producing 2HG: qHTS for the HT-1080-IDH1KD cell line | 2% of 360,000 active | HT-1080 IDH1 knockdown viability, ATP luminescence, 48 h | AID 686971, 2013 | Potency, µM (titrated, usually from 46.1 µM), without a hit: at the top dose activity, negative = toxicity, actives largely listed as cytotoxic;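 also: potency is read from the fitted curve at half-maximal effect; 0% = DMSO wells and -100% = cell-free medium wells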
#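 Knockdown cells (IDH1KD HT-1080) received compounds 2 h after plating at 750 cells/well and were kept 48 h at 37 °C in 5% FBS RPMI. A CellTiter-Glo luminescence read gave % activity for curve fitting.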
# TDP1 cell CPT: qHTS for Inhibitors of human tyrosyl-DNA phosphodiesterase 1 (TDP1): qHTS in cells in presence of CPT. AID 686979, 2013. Potency, µM (titrated, usually from 46.2 µM), inactives show at the highest dose activity change, negative = growth inhibition, hits mostly inhibitors. chicken DT40 Tdp1-/-;hTDP1 cells + 20 nM CPT, ATP luminescence, 48 h. 12% of 420,000 active; also: potency is read from the fitted curve at half-maximal effect; nearly all actives have a fitted effect of over 55% in size
#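 Chicken DT40 Tdp1-/- cells stably complemented with human TDP1 were seeded at 400 cells/well in medium containing 20 nM camptothecin, exposed to pin-transferred compounds, and grown at 37 °C for at least 48 hr. Viability was read as ATP luminescence.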
# HT1080-NT tox: qHTS for induction of synthetic lethality in tumor cells producing 2HG: qHTS for the HT-1080-NT fibrosarcoma cell line. HT-1080-NT fibrosarcoma viability, CellTiter-Glo ATP luminescence, 48 h. Potency, µM (highest dose often 46.1 µM), for inactives: at the highest dose activity, negative = less viability, usual class: cytotoxic. 1.6% of 360,000 active. AID 686970, 2013;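 also: NT is the 2HG producing partner of a matched IDH1 knockdown line; potency is read from the fitted curve at half-maximal effect; 0% = DMSO-treated cells and -100% = media-only wells without cells; nearly all actives have a fitted effect of over 55% in size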
#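 Read-out is CellTiter-Glo luminescence after 10 minutes at room temperature, following 48 hours' compound treatment of HT-1080-NT cells (750 cells/well, RPMI, 5% FBS, 37 degrees C).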
# Numbers without * were called inactive; ? = inconclusive; . = no result shown; [ ] = remark or other dose. Unless noted, calls follow the shape of the dose curve; as a rule, active = well fitted curve in the direction sought with a large enough effect; inconclusive = small, poorly fitted or top-dose-only effect, or another doubt; inactive = no such curve, though single readings can be large; an effect the other way counts as inactive or inconclusive. Unless noted, % is scaled to controls: 0 for no effect and ±100 for the full control effect.
SMILES,IL1B secr inh,DT40 TDP1 no CPT,HT1080 IDH1KD tx,TDP1 cell CPT,HT1080-NT tox
CC1CCN(C(=O)COC(=O)C2CCN(S(=O)(=O)c3ccc(Cl)c(C(F)(F)F)c3)CC2)CC1,19,-28%,-12%,1%,4%
CN(C)CCCn1cnc2c1c(=O)[nH]c(=O)n2Cc1ccccc1,-1,0%,9%,4%,15%
CCOC(=O)C1(C)CCN1C(=O)c1cccs1 (centres undefined),26,-10%,28%,-5%,7%
CCNc1nc(NC(C)C)nc(Oc2ccc(OCCOc3ccc(C)cc3)nn2)n1,16,?,-40%,21µM*,-2%
CC(C)c1cccc(C(C)C)c1NC(=O)Cn1c(=O)cnc2ccccc21,16,?,1%,-13%,-3%
CCOC(=O)c1c(NC(N)=O)sc(C)c1C,-1,-11%,4%,-24%,0%
Cc1cc(NC(=O)CSc2nc(C3CC3)nc3sc4c(c23)CCC(C)C4)no1 (centres undefined),24,18µM*,1%[9.24 µM],16µM*,-2%
CC1OC(CC(=O)O)CC2=C1C(=O)c1c(O)cccc1C2=O (centres undefined),-98*,0.065µM*,0.26µM*,0.1µM*,1.3µM*
CCCC(=O)Nc1nnc(SCC)s1,13,-16%,-1%,-12%,2%
CCN1C(C(=O)c2ccccc2)=C(OC(=O)c2ccc(OC)cc2)c2ccccc2S1(=O)=O,.,6.5µM*,.,4.6µM*,.
O=C(NNc1ccccc1)Nc1cc(Cl)ccc1Cl,-97*,-22%,1%,-27%,-1%
CNC(=O)c1nnsc1S(=O)c1ccc(Cl)cc1 (centres undefined),-105*,0.65µM*,23µM*,0.41µM*,15µM*
CCOC(=O)N1CCN(C(=O)C[C@@H]2C[C@@]3(C(=O)OCC)CCCC=C3N(Cc3ccc(Cl)cc3Cl)C2=O)CC1,-28,23µM*,-24%,21µM*,-22%
COc1ccc(/C=C2/C(=O)ON=C2C)cc1Br,-88*,?,3%,?,-4%
CC(C)C[C@@H](CN1CCC[C@@H]1CN1C(=S)NC[C@@H]1Cc1ccc(O)cc1)N1C[C@H](Cc2ccc(O)cc2)N(CCc2ccccc2)C1=S,-59*,21µM*,?,?,26µM*
Cn1c(=O)cc(NCCc2ccccc2)[nH]c1=O,28,10µM*,-27%,7.3µM*,-23%
COc1ccc(Nc2nc3ccccc3nc2NS(=O)(=O)c2ccc(Cl)cc2)cc1OC,.,?,.,9.2µM*,.
CS(=O)(=O)N(CC(=O)N1CCCCCC1)c1cc(Cl)ccc1Cl,-14,0%,1%,-6%,0%
O=C(O)c1cccc(S(=O)(=O)Nc2cccc(S(=O)(=O)N3CCCC3)c2)c1,-3,2%,6%,-2%,-12%[9.24 µM]
COc1cc(CN2CCC(Cc3ccccc3)CC2)cc([N+](=O)[O-])c1O,20,17%,-1%,0%,-1%
CCOC(=O)c1ccc2nc(C)c(CCC(C)=O)c(Cl)c2c1,4,-2%,-3%,-8%,-5%
CCC[C@@H]1C[C@@H](C(=O)N[C@@H]([C@H]2O[C@H](SC)[C@H](O)[C@@H](O)[C@H]2O)[C@@H](C)O)N(C)C1,.,-3%,.,-13%,.
CS/C(=N\S(=O)(=O)c1ccccc1)c1ccccc1,-13,-28%,18%,7%,5%
CC[C@H]1OC(=O)[C@H](C)[C@@H](O[C@H]2C[C@@](C)(OC)[C@@H](O)[C@H](C)O2)[C@H](C)[C@@H](O[C@@H]2O[C@H](C)C[C@H](N(C)C)[C@H]2O)[C@](C)(O)C[C@@H](C)[C@@H]2N[C@@H](COCCOC)O[C@@H]([C@H]2C)[C@]1(C)O,.,-9%,.,-5%,.
CCCCOC(=O)CCCN1C(=O)/C(=C2\SC(=S)N(CCCC(=O)OCCCC)C2=O)SC1=S,26,5%,7%,-15%,-1%
SMILES,IL1B secr inh,DT40 TDP1 no CPT,HT1080 IDH1KD tx,TDP1 cell CPT,HT1080-NT tox
CS(=O)(=O)Nc1cccc(NC(=O)C2Cc3c(-c4cccc(C(N)=O)c4)ccnc3O2)c1 (centres undefined),-10,-3%,24%,-14%,3%
CCNC(=O)CC1C(=O)N(c2ccc(F)cc2)C(=O)N1Cc1ccc(OC)cc1 (centres undefined),-5,-8%,0%,-1%,8%
CC(=O)Nc1ccc(NC(=O)CSCc2ccccc2Cl)cc1,-2,-25%,2%,3%,-1%
CC1=C(c2ccc(C)c(C)c2)S(=O)(=O)N=C1N1CCC(C(=O)Nc2ccc(Cl)cc2)CC1,.,15µM*,.,16µM*,.
Cc1ccc(NC(=O)Nc2cccnc2)cc1NC(=O)Nc1cccnc1,-4,9.2µM*,?,13µM*,?
COCC(=O)N1CCC2(CCN(Cc3ccccc3OC)CC2)CC1,.,-9%,.,5%,.
COc1ccc(-n2c(=O)c(-c3cccs3)nc3cnc(OC)nc32)cc1,.,?,.,-79%,.
CCCCNC(=O)C1(C)CCCCN1C(=O)c1c(C)noc1C (centres undefined),15,-3%,5%,-2%,5%
CN(C)S(=O)(=O)c1cccc(NC(=O)COc2ccccc2C(=O)Nc2ccccc2)c1,?,9.2µM*,?,18µM*,-30%
Cc1ccc2c(c1C)-c1c(ccc(C)c1C)C(=O)C2=O,-85*,1µM*,10µM*,0.92µM*,5.8µM*
O=C(COc1ccccc1)N1CCN(c2nnc(-c3ccccc3)c3ccccc23)CC1,-18,16µM*,-23%,13µM*,?
O=C(NCC(c1cccs1)N1CCOCC1)c1cn(-c2ccccc2)nc1-c1ccc(Cl)cc1 (centres undefined),?,?,-29%,?,-16%
Cc1cccn2c(=O)cc(CSc3nnc(NC(=O)COc4ccccc4)s3)nc12,.,-13%,.,4%,.
CN=c1scc(C)n1/N=C/c1cc(Br)c(O)c(OC)c1,11,16µM*,-10%,?,-8%
O=[N+]([O-])c1nn(-c2ccc(Cl)cc2)n(O)c1=NCc1cccnc1,8,10µM*,11%,8.2µM*,11%
OC(c1ccc(-c2ccccc2)cc1)c1ncc(-c2cccc(F)c2)[nH]1 (centres undefined),-8,?,?,-23%,?
CCCNc1nc2c(c(=O)n(C)c(=O)n2C)n1Cc1ccc(F)cc1,13,9.2µM*,-17%,6.5µM*,-5%
CC(=O)Nc1cc(-c2cccc(F)c2)cn2c(-c3ccc(F)cc3)cnc12,6,23µM*,-29%,?,?
